BoNT A protease: BoNT/A light chain protease inhibitors, primary screen, biochemical, flow cytometry, MLPCN library. multiplex microsphere protease substrate cleavage. inhibition, % at 10 µM. 360,000 compounds, 0.17% hits. AID 588499, 2011. Botulinum neurotoxin type A light chain protease (Clostridium botulinum A str. ATCC 3502); note: plate controls were buffer without enzyme for full effect and enzyme alone for no effect
Anthrax LF prot: Bacillus anthracis LF protease inhibitors, primary screen, biochemical, multiplex microsphere, MLPCN library; Lethal factor (Bacillus anthracis), P15917; multiplex microsphere protease cleavage assay; inhibition, % at 10 µM; 360,000 compounds, 0.12% hits; AID 588501, 2011; note: plate controls were buffer without enzyme for full effect and enzyme alone for no effect
Target sequence (P15917 whole entry, looked up): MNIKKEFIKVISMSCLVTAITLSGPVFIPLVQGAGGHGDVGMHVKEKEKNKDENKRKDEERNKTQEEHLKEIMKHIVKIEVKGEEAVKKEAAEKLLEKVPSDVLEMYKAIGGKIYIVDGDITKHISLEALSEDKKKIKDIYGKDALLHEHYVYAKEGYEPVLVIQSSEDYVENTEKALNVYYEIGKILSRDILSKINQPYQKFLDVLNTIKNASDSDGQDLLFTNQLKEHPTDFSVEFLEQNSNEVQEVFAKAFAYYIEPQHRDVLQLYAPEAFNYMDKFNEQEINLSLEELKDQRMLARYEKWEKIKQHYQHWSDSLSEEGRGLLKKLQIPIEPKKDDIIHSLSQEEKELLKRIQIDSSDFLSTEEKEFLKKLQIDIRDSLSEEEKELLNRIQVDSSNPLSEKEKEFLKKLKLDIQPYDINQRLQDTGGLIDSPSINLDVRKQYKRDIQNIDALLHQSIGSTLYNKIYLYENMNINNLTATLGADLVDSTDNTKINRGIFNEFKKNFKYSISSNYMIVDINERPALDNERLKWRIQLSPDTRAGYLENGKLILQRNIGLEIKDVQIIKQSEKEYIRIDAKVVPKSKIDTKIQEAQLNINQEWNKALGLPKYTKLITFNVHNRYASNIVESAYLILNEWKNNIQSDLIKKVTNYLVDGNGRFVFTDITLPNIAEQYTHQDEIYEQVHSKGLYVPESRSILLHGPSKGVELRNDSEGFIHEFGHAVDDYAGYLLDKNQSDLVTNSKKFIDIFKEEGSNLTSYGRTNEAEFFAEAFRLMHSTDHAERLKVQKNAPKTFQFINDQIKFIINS
BoNT-F LC inh: BoNT/F light chain protease inhibitors, primary screen, biochemical, flow cytometry, MLPCN library; Botulinum neurotoxin type F light chain protease (Clostridium botulinum); Multiplex microsphere protease cleavage assay; inhibition, % at 10 µM; 360,000 compounds, 0.22% hits; in the data active = inhibition above about 35%, passing the limit was not always enough; inconclusive = no clear call, values can overlap the other calls; note: plate controls were buffer without enzyme for full effect and enzyme alone for no effect
Bead autofluor: flagged as autofluorescent in microsphere protease counterscreen. AID 624483. compound autofluorescence counterscreen, microsphere flow cytometry; stronger effect = higher value. fluorescence intensity (no concentration beside the values). 360,000 compounds, 3.1% hits; in the data active = fluorescence intensity above about 16000; inconclusive = no clear call, values can overlap the other calls
Active calls of the source: *; ? = inconclusive. A selection: hits, their analogues and other compounds. The true share with any hit is near 3.5%. Cut-off read from the data, not from the text of the source, unless noted: active = inhibition above about 30%; inconclusive = no clear call, values can overlap the other calls; inactive = below that.

SMILES | BoNT A protease | Anthrax LF prot | BoNT-F LC inh | Bead autofluor
O=C(NC1CCCCC1)N(CCO)Cc1cc2cc3c(cc2[nH]c1=O)OCCO3 | -2 | 6 | 1 | 10706
CCOc1cc(C(=O)OCC(=O)c2c(C)[nH]c3ccccc23)ccc1OCC(=O)N1CCOCC1 | ? | -8 | -1 | 21648*
Cc1cc(C(=O)Nc2c(C)n(C)n(-c3ccccc3)c2=O)c2ccccc2n1 | 0 | 5 | 15 | 3985
Cc1ccc(C)n1-c1nc(=S)[nH][nH]1 | -1 | -1 | -1 | 16597*
COc1cc(OC)cc(C(=O)NNC(=O)CCC(=O)c2cccs2)c1 | -1 | -2 | -8 | 4453
O=C(NCC1OCCCN1S(=O)(=O)c1cc(F)ccc1F)C(=O)NC1CCCC1 (stereo not given) | 2 | 4 | -7 | 5786
COc1cccc(-c2nnc(-c3ccco3)o2)c1 | 0 | -1 | 8 | 9372
Cc1cc(SCC(=O)OCC(=O)N(CCC#N)c2ccccc2)nc2ccccc12 | 0 | 0 | 6 | 5222
COc1ccc(C(=O)N2CCN(Cc3cc(OC)ccc3OC)CC2)cc1 | 0 | -1 | ? | 4285
CCOC(=O)c1sc(NC(=O)CSc2nnc(Cc3ccccc3)o2)c(C(=O)OCC)c1C | -1 | -4 | -3 | 23789*
Cc1sc(NC(=S)NC(=O)c2ccc(C(C)(C)C)cc2)c(C#N)c1C | -2 | -1 | -3 | 21363*
CCS(=O)(=O)N1N=C(c2cccc(NS(C)(=O)=O)c2)CC1c1ccc(C)cc1 (stereo not given) | 26 | 17 | -1 | 21472*
CC(=O)N1CCC(C(=O)N2CCN(S(=O)(=O)c3cccs3)CC2)CC1 | -1 | -5 | -1 | 6111
NCc1cccc(-n2cccn2)c1 | ? | 0 | -1 | 21167*
CCOc1cc(-c2nc(-c3ccc(C)nc3OCC)no2)cc(OCC)c1OCC | ? | -6 | -1 | 23089*
Cc1cc(=O)oc2cc(OC(C)C(=O)N3CCOCC3)ccc12 (stereo not given) | -1 | 2 | -2 | 23796*
O=C(Cc1ccc(Cl)cc1)NNC(=O)c1ccco1 | -3 | -2 | -4 | 4914
CN(C)CCNC(=O)C1CCCNC1=O (stereo not given) | ? | 0 | -3 | 22891*
CCN(CC)C1=NC(=[N+](CC)CC)c2ccccc21 | 14 | -9 | 17 | 17474*
CCNC(=O)C1(C)CCCN1C(=O)c1cc(OC)c(OC)c(OC)c1 (stereo not given) | 0 | -1 | 1 | 3051
O=C(C1CCCO1)N1CCN(S(=O)(=O)c2ccccc2)CC1 (stereo not given) | -2 | 0 | 0 | 22925*
CN(C)c1ccc(C(=O)c2ccccc2)cc1 | -2 | -2 | -3 | 17206*
COCc1cc(=O)[nH]c(/N=C(\N)Nc2ccc(C)cc2)n1 | ? | 0 | -5 | 21003*
Cc1cc(C)c(C)c(S(=O)(=O)N2CCN(C(=O)c3cc(=O)[nH]c4ccccc34)CC2)c1C | 8 | -9 | 11 | 20107*
Cc1ccc([N+](=O)[O-])cc1NC(=S)NC(=O)C(C)(C)C | -2 | 8 | -11 | 4657
SMILES | BoNT A protease | Anthrax LF prot | BoNT-F LC inh | Bead autofluor
C[C@@H]1CN([C@H](C)CO)S(=O)(=O)c2ccc(C#CC3CCCC3)cc2O[C@H]1CN(C)C(=O)Cc1ccccc1 | 0 | 3 | -8 | 4071
CC1CN(CCOc2ccccc2C(C)C)CC(C)O1 (stereo not given) | 0 | -13 | ? | 3184
COc1ccc(OC)c(S(=O)(=O)NC(N)=NCCc2ccccc2)c1 | 0 | -1 | 0 | 2029
COc1ccc(OC)c(CCNC(=O)c2cccc(NC3=NC4CS(=O)(=O)CC4S3)c2)c1 (stereo not given) | -1 | -12 | -12 | 4828
COc1ccc(C2CC(=O)c3cnc(NC(=O)c4ccccc4)nc3C2)cc1OC (stereo not given) | 0 | 2 | 9 | 5581
CN(CCc1ccccc1)C(=O)c1[nH]c(C(F)(F)F)nc1-c1ccccc1 | -1 | 3 | -4 | 5611
CCOc1ccccc1C(=O)NCC(=O)N1CCN(Cc2ccc3c(c2)OCO3)CC1 | 0 | -4 | -6 | 3686
COc1ccc(-c2cc(C(F)(F)F)n3nc(N)nc3n2)cc1 | -1 | 0 | -1 | 23917*
O=C(Nc1ccccc1)NC1CS(=O)(=O)CC1O (stereo not given) | 0 | 1 | -2 | 22098*
CS(=O)(=O)Nc1ccc(N2CCCCC2)c(Cl)c1 | 0 | 0 | -1 | 23555*
CN=C1S/C(=C\c2cc(C)n(-c3ccccc3F)c2C)C(=O)N1C | 4 | -2 | 7 | 20537*
COc1ccc(C(=O)O/N=C(\N)Cc2ccc(Cl)cc2)cc1OC | 0 | 7 | -4 | 3250
COc1ccc2c(=O)cc(-c3ccccc3F)oc2c1 | 5 | 2 | 46* | 3780
CCN1C(=O)/C(=C/C=C2\C=CN(CC)c3ccccc32)SC1=S | 41* | 16 | -9 | 6742
Cc1c(Cl)cccc1NC(=O)CC(Cc1ccccc1)C(=O)O (stereo not given) | -2 | -3 | 32 | 3577
O=C(NCc1ccc2c(c1)OCO2)c1ccc(CN2CCOCC2)cc1 | -1 | -1 | -4 | 16861*
c1ccc2sc(NC3=NCN(C4CCCCCC4)CN3)nc2c1 | 0 | -1 | 0 | 19894*
CCc1c(C)nc2ncnn2c1N1CCC(C(=O)N2CCN(c3ccc(F)cc3)CC2)CC1 | ? | -1 | -6 | 24650*
COc1ccc(S(=O)(=O)N2CCC(C(=O)c3ccc4c(c3)OCCO4)CC2)cc1 | 1 | 0 | 4 | 9619
COc1ccc(C(O)Cn2cc([N+](=O)[O-])nc2C)cc1 (stereo not given) | 1 | 8 | ? | 3568
CC(C)C(=O)Nc1ccc(C(=O)c2ccccc2)cc1 | -1 | 0 | 0 | 19934*
CNC(=O)CN(C)S(=O)(=O)c1ccc(F)cc1 | ? | -1 | 2 | 23131*
COC(=O)CSc1nnc(Cc2ccccc2)n1-c1ccc(C)cc1 | 1 | 3 | -15 | 3651
O=C(CCC(=O)OC(C(=O)c1ccccc1)c1ccccc1)Nc1ccccc1 (stereo not given) | 0 | -1 | -2 | 21923*
CCOc1ccc(-c2nn(-c3ccccc3)cc2/C=C2\SC(=S)N(C3CCS(=O)(=O)C3)C2=O)cc1 (stereo not given) | 36* | 29 | 43* | 2755
SMILES | BoNT A protease | Anthrax LF prot | BoNT-F LC inh | Bead autofluor
COc1ccccc1NC(=O)CN1C(=O)C2(OCCCO2)c2ccccc21 | 2 | 0 | 1 | 20250*
COCCn1cc(C(=O)N2CCC3(CC2)OCCO3)c2c3ccccc3n(C)c2c1=O | 0 | -1 | 1 | 9721
NC(=O)C1CCN(Cc2nc3ccccc3c(=O)[nH]2)CC1 | 0 | 1 | -1 | 23828*
CN(CC(=O)Nc1cccnc1)S(=O)(=O)c1cc(Cl)ccc1Cl | ? | -3 | -7 | 25881*
Cc1cccc(-c2cnc(C(O)c3ccc(Cl)cc3C)[nH]2)c1 (stereo not given) | -1 | -9 | -8 | 3816
c1ccc(-c2nc(NCC3CCCO3)c3oc4ccccc4c3n2)cc1 (stereo not given) | ? | -3 | -1 | 23676*
Cc1ccccc1C1=NCC(=O)N(CC(=O)N2CCCCC2)c2sc(C)c(C)c21 | ? | 0 | -2 | 22255*

From PubChem
